This is a sample that favours compounds with a hit; in the whole collection about 1.3% have one here.
14-3-3 Bad inh: disrupts binding of bovine 14-3-3 zeta to phospho-Bad peptide; P63103; TR-FRET 14-3-3zeta/Dy647-pBad peptide displacement, 1 h; inhibition, % at 21.7 µM; actives 0.71% (n = 220,000); AID 781;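 active = inhibition above about 70%, limit read from the data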;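 also: 0% = full 14-3-3 plus peptide FRET controls and 100% = background without 14-3-3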
NCF1 inh: blocks human p47phox regulatory protein of NADPH oxidases; actives 0.53% (n = 220,000); inhibition, % at 24.7 µM; p47phox/p22phox peptide binding, fluorescence polarization, 2 h;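 also: 0% = p47phox with labelled peptide and 100% = labelled peptide alone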
eIF4E 4G PPI: eIF4E/eIF4G interaction inhibition in translation initiation; TR-FRET eIF4E-eIF4GI(517-606) binding, 2 h; inhibition, % at 21.7 µM; actives 0.37% (n = 220,000);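 also: 0% = full FRET control wells and 100% = background wells lacking eIF4GI fragment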
SUMO HTRF inh: inhibitors of human SUMOylation (UBC9); HTRF SUMOylation assay, SAE1/SAE2 + UBC9, in vitro; actives 0.36% (n = 290,000); inhibition, % at 35 µM; AID 2006; in the data active = inhibition above about 50%, passing the limit was not always enough
The depositor's hits bear a star; / = no result given; [ ] = remark or other dose.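 The calls were made as follows, unless noted: active = inhibition above about 30% (limit read from the data); inactive = the rest.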

SMILES	14-3-3 Bad inh	NCF1 inh	eIF4E 4G PPI	SUMO HTRF inh
CCCC(=O)NC(Oc1ccc(Cl)cc1Cl)C(Cl)(Cl)Cl (stereo not given)	87.6*	-32.4	11.0	15.0
CCCNC(=O)c1c(N)n(CC2CCCO2)c2nc3ccccc3nc12 (stereo not given)	-6.3	-24.1	-0.6	101.5*
O=C1NC(=O)N(Cc2ccc(F)cc2)C(=O)/C1=C\c1ccc([N+](=O)[O-])s1	8.3	-27.2	10.1	63.4*
CCOC(=O)C1=C(N)Oc2cc(C)oc(=O)c2C12C(=O)N1c3c(cccc32)C(C)=CC1(C)C (stereo not given)	1.2	-26.4	0.8	11.9
Nc1c2c(nc3ccccc13)CCN(Cc1ccccc1)C2	/	/	/	26.3
CC(C)CC(=O)NC(Oc1ccc(Cl)cc1)C(Cl)(Cl)Cl (stereo not given)	5.2	-12.0	7.4	1.3
O=c1cccc2n1CC1CC2CN(Cc2c(F)cccc2Cl)C1 (stereo not given)	76.5*	-28.7	2.5	6.6
COc1ccc(N2C(=O)CC(N3CCC(n4c(=O)[nH]c5ccccc54)CC3)C2=O)cc1 (stereo not given)	-9.6	-2.1	-4.4	-2.1
C/C(=N\N1CCCCCC1)c1c(O)n(C2CCCCC2)c(=O)[nH]c1=O	-15.7	-0.7	44.7*	11.0
CCCCn1c(NC(=O)c2ccco2)c(C(=O)OCC)c2nc3ccccc3nc21	-1.1	-14.1	-6.8	102.6
N/C(=N\[N+](=O)[O-])NCCCC(NC(=O)CNC(=O)c1ccccc1)C(=O)O (stereo not given)	-8.9	2.8	2.1	-7.6
Cc1ccsc1C(=O)C1CCCN(Cc2cccc(-n3cccn3)c2)C1 (stereo not given)	-7.8	-11.2	1.1	-12.4
c1ccc2nc(OCCN3CC3)ccc2c1	12.1	5.5	-5.4	11.5
COc1ccc(N2C(=O)/C(=C/C=C/c3ccccc3[N+](=O)[O-])C(=O)NC2=S)cc1	45.7	-18.7	35.7*	26.9
CCOC(=O)c1c(NC(=O)C(c2ccccc2)c2ccccc2)sc2c1C1CCN2CC1	79.1*	-77.4	2.2	-22.7
CCOc1ccc(C(C)=O)cc1Cn1ccsc1=N	/	/	/	14.2
CC1=C(/C=C/c2ccccc2)CCN(C)C1	-1.1	-11.9	-1.0	10.3
CCN(CC)c1ccc(/C=C2\C(=O)NC(=O)N(CC3CCCO3)C2=O)cc1 (stereo not given)	-5.1	-115.7	3.3	23.6
CSc1nnc(C2CCNCC2)n1C	87.2*	-4.6	5.6	3.6
COc1ccc(N2C(=O)NC(=O)/C(=C/c3ccc([N+](=O)[O-])s3)C2=O)cc1	2.2	-108.7	6.5	50.8*
O=C1NC(=O)N(c2ccc(F)cc2)C(=O)/C1=C/c1ccc(N2CCOCC2)cc1	-18.9	-13.2	2.2	17.7
Cn1ncc(Cl)c1C(=O)N1CCC2(CC1)OCCO2	/	/	/	8.7
COc1cc(/C=C/C(=O)c2c(O)n(CCc3ccccc3)c(=O)[nH]c2=O)ccc1O	3.6	-73.7	-0.9	4.4
Cc1ccc(N2CCN(CCc3ccccc3)CC2)cc1	82.8*	-4.3	-1.7	7.1
CC(C)OCCCNC(=O)c1c(N)n(CC2CCCO2)c2nc3ccccc3nc12 (stereo not given)	/	/	/	98.1*
SMILES	14-3-3 Bad inh	NCF1 inh	eIF4E 4G PPI	SUMO HTRF inh
Cc1ncc(CN2CCCC(C(=O)c3cccc(Cl)c3)C2)s1 (stereo not given)	-2.3	0.1	4.3	11.8
CCCC(=O)NC(Oc1ccc(OC)cc1)C(Cl)(Cl)Cl (stereo not given)	-10.7	-4.5	1.7	-1.9
CCOC(=O)C1=C(N)Oc2cc(C)oc(=O)c2C12C(=O)N1c3c(cccc32)C(C)CC1(C)C (stereo not given)	70.3*	-6.3	-12.4	-9.4
CCN(CC)c1ccc(/C=C2/C(=O)NC(=O)N(Cc3ccco3)C2=O)cc1	-25.9	167.8*	1.7	12.1
CCOc1cc2c(cc1OCC)-n1cccc1C(c1cccc(OCC)c1O)NC2 (stereo not given)	/	/	/	2.3
CCCC(=O)NC(Oc1ccccc1Cl)C(Cl)(Cl)Cl (stereo not given)	77.3*	-7.9	2.4	-10.1
CN1C[C@H](CO)C=C2c3cccc4[nH]cc(c34)C[C@H]21	10.8	14.5	7.0	65.3*
O=C(CN1CC(c2ccccc2)CC1=O)Nc1ccccc1 (stereo not given)	-1.8	-6.1	1.8	2.4
CCCCOCCCn1c(N)c(C(=O)OCCOC)c2nc3ccccc3nc21	/	-2.7	/	17.6
Cc1cc(C(=O)O)c(C)n1C1CC1	-5.3	0.1	-7.5	27.5
Cn1c(O)c(C=NC2CCN(Cc3ccccc3)CC2)c(=O)[nH]c1=O	0.5	-3.5	79.5*	29.8
Nc1cc2nc3ccccc3nc2cc1N	18.4	6.1	35.7*	81.1*
O=C1NC(=O)N(Cc2ccc(F)cc2)C(=O)/C1=C\c1ccc(N2CCCC2)cc1	-6.5	193.4*	10.3	35.8
C=CCn1c(O)c(Cc2ccc(OCC)cc2)c(=O)[nH]c1=O	/	/	/	-6.7
Cc1cc(/C=C2/C(=O)NC(=O)N(Cc3ccco3)C2=O)c(C)n1-c1ccccc1	2.0	-96.3	1.6	46.2
COc1ccc(N2C(=O)NC(=O)/C(=C\c3ccc([N+](=O)[O-])s3)C2=O)cc1	4.5	-107.6	4.9	48.8
CCCCn1c(NS(=O)(=O)c2ccc(C)cc2)c(C(=O)OCC)c2nc3ccccc3nc21	16.9	-6.4	2.6	99.0*
O=C(c1ccc(Cl)cc1)C1CCCN(Cc2ccc3nonc3c2)C1 (stereo not given)	-5.1	47.8*	5.8	-2.0
CN(C)c1ccc(/C=C2/C(=O)NC(=O)N(Cc3ccco3)C2=O)cc1	-1.1	77.6*	5.4	26.6
Cc1cc(C(=O)N2CCC3(CC2)OCCO3)no1	/	/	/	1.7
CC(=O)N1CN2CN(C(C)=O)CC(C(=O)c3ccccc3)(C2)C1	3.3	-4.8	4.6	-2.6
CCCCn1c(N)c(C(=O)OCCOC)c2nc3ccccc3nc21	2.6	-13.7	-10.8	66.7*
COc1ccc(CCNCc2ccccn2)cc1OC	75.2*	-0.9	3.8	8.3
Cc1cc(C)c(Cn2c(C(=O)O)c(C=O)c3ccccc32)c(C)c1	-3.3	-60.4	3.0	-0.8
CCCCCCOc1ccc(CN2CCN(CC)CC2)cc1	29.8	-6.1	0.3	7.9
SMILES	14-3-3 Bad inh	NCF1 inh	eIF4E 4G PPI	SUMO HTRF inh
C=CCN1C(=O)/C(=C/c2cccs2)C(=O)NC1=S	21.7	-2.3	16.4	-3.1
COc1ccc(CCNCc2ccc(F)cc2)cc1OC	-10.2	-14.8	0.8	0.2
O=c1[nH]c2ccccc2n1CCCN1CCC(n2c(=O)[nH]c3cc(Cl)ccc32)CC1	92.3*	-6.0	0.1	18.3
Cc1ccsc1C(=O)C1CCCN(Cc2ccc(-n3cccn3)cc2)C1 (stereo not given)	-14.7	-8.0	-2.2	65.4*
O=C1NC(=S)N(Cc2ccco2)C(=O)/C1=C\c1cccs1	96.7*	-97.0	70.0*	94.2*
O=C(c1ccncc1)C12CN3CN(CN(C3)C1)C2	85.0*	-19.0	-1.1	0.6
CCN1CCN(Cc2ccc(OC(F)(F)F)cc2)CC1	85.0*	-7.9	0.4	-1.6
O=C(Cc1ccccc1)OCn1nnc2ccccc2c1=O	17.9	6.5	58.7*[fluorescence artefact?]	0.2
